# According to the supplement of paper PMC12282887:
# ± gives the standard deviation of the averaged measurements.
# How the values were obtained:
# Assay in all cases: promoter activity interaction Z-score (Lux/OD deviation from empty-vector control); higher = stronger promoter induction by the compound
# [1] = test system: E. coli BW25113 acrABp lux reporter
# How it was run: (§1)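 In 384-well plates, 40 µl LB Lennox cultures of E. coli BW25113 with low-copy luxCDABE promoter reporters grew at 37°C. Optical density at 600 nm and light output were recorded every 30 min for 12 h, with windows of 0–8 h for wild type and 1–9 h for deletion strains, and wells under 10% of the median growth value were left out. Each value is a Z-transformed residual of growth-normalised luminescence fitted against a control.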
# [2] = test system: E. coli BW25113 micFp lux reporter
# How it was run: as §1
# [3] = test system: E. coli BW25113 ompFp lux reporter
# How it was run: as §1
# [4] = test system: E. coli BW25113 robp lux reporter
# How it was run: as §1
# [5] = test system: E. coli BW25113 soxSp lux reporter
# How it was run: as §1
# [6] = test system: E. coli BW25113 tolCp lux reporter
# How it was run: as §1
# [7] = 6.9 µg/ml, genetic background: wild type
# [8] = 6.9 µg/ml, genetic background: ΔmarA
# [9] = 6.9 µg/ml, genetic background: Δrob
# [10] = 6.9 µg/ml, genetic background: ΔsoxS
# [11] = 13.8 µg/ml, genetic background: wild type
# [12] = 13.8 µg/ml, genetic background: ΔmarA
# [13] = 13.8 µg/ml, genetic background: Δrob
# [14] = 13.8 µg/ml, genetic background: ΔsoxS
# [15] = 27.5 µg/ml, genetic background: wild type
# [16] = 27.5 µg/ml, genetic background: ΔmarA
# [17] = 27.5 µg/ml, genetic background: Δrob
# [18] = 27.5 µg/ml, genetic background: ΔsoxS
# [19] = 55 µg/ml, genetic background: wild type
# [20] = 55 µg/ml, genetic background: ΔmarA
# [21] = 55 µg/ml, genetic background: Δrob
# [22] = 55 µg/ml, genetic background: ΔsoxS
compound,measurement,setting,value
CCCC(=O)O [Butyrate],promoter activity interaction Z-score,[1]; [7],-0.186 ± 0.091
same,promoter activity interaction Z-score,[1]; [8],-0.105 ± 0.089
same,promoter activity interaction Z-score,[1]; [9],-0.0421 ± 0.058
same,promoter activity interaction Z-score,[1]; [10],0.455 ± 0.31
same,promoter activity interaction Z-score,[1]; [11],0.0203 ± 0.11
same,promoter activity interaction Z-score,[1]; [12],0.0848 ± 0.57
same,promoter activity interaction Z-score,[1]; [13],0.344 ± 0.08
same,promoter activity interaction Z-score,[1]; [14],-0.00445 ± 0.01
same,promoter activity interaction Z-score,[1]; [15],-0.32 ± 0.15
same,promoter activity interaction Z-score,[1]; [16],0.724 ± 0.18
same,promoter activity interaction Z-score,[1]; [17],-0.04 ± 0.27
same,promoter activity interaction Z-score,[1]; [18],0.471 ± 0.41
same,promoter activity interaction Z-score,[1]; [19],0.0224 ± 0.013
same,promoter activity interaction Z-score,[1]; [20],0.369 ± 0.73
same,promoter activity interaction Z-score,[1]; [21],0.3 ± 0.086
same,promoter activity interaction Z-score,[1]; [22],0.561 ± 1.1
same,promoter activity interaction Z-score,[2]; [7],-0.053 ± 0.54
same,promoter activity interaction Z-score,[2]; [8],-0.02 ± 0.084
same,promoter activity interaction Z-score,[2]; [9],0.0084 ± 0.082
same,promoter activity interaction Z-score,[2]; [10],-0.0289 ± 0.27
same,promoter activity interaction Z-score,[2]; [11],0.0525 ± 0.25
same,promoter activity interaction Z-score,[2]; [12],0.104 ± 0.01
same,promoter activity interaction Z-score,[2]; [13],-0.131 ± 0.024
same,promoter activity interaction Z-score,[2]; [14],0.104 ± 0.51
same,promoter activity interaction Z-score,[2]; [15],-0.317 ± 0.084
same,promoter activity interaction Z-score,[2]; [16],0.0463 ± 0.13
same,promoter activity interaction Z-score,[2]; [17],-0.0949 ± 0.063
same,promoter activity interaction Z-score,[2]; [18],0.336 ± 0.088
same,promoter activity interaction Z-score,[2]; [19],-0.235 ± 0.24
same,promoter activity interaction Z-score,[2]; [20],-0.118 ± 0.0028
same,promoter activity interaction Z-score,[2]; [21],-0.0628 ± 0.18
same,promoter activity interaction Z-score,[2]; [22],-0.082 ± 0.078
same,promoter activity interaction Z-score,[3]; [7],-0.311 ± 0.047
same,promoter activity interaction Z-score,[3]; [8],-0.076 ± 0.29
same,promoter activity interaction Z-score,[3]; [9],0.0244 ± 0.24
same,promoter activity interaction Z-score,[3]; [10],-0.0786 ± 0.12
same,promoter activity interaction Z-score,[3]; [11],-0.231 ± 0.022
same,promoter activity interaction Z-score,[3]; [12],0.259 ± 0.068
same,promoter activity interaction Z-score,[3]; [13],0.303 ± 0.041
same,promoter activity interaction Z-score,[3]; [14],0.34 ± 0.31
same,promoter activity interaction Z-score,[3]; [15],-0.53 ± 0.22
same,promoter activity interaction Z-score,[3]; [16],-0.0799 ± 0.19
same,promoter activity interaction Z-score,[3]; [17],0.0179 ± 0.31
same,promoter activity interaction Z-score,[3]; [18],0.623 ± 0.35
same,promoter activity interaction Z-score,[3]; [19],0.0627 ± 0.12
same,promoter activity interaction Z-score,[3]; [20],0.515 ± 0.0087
same,promoter activity interaction Z-score,[3]; [21],0.664 ± 0.45
same,promoter activity interaction Z-score,[3]; [22],0.842 ± 0.3
same,promoter activity interaction Z-score,[4]; [7],0.406 ± 0.012
same,promoter activity interaction Z-score,[4]; [8],-0.648 ± 0.21
same,promoter activity interaction Z-score,[4]; [9],0.484 ± 0.27
same,promoter activity interaction Z-score,[4]; [10],0.116 ± 0.23
same,promoter activity interaction Z-score,[4]; [11],0.00618 ± 0.49
same,promoter activity interaction Z-score,[4]; [12],0.268 ± 0.098
same,promoter activity interaction Z-score,[4]; [13],0.377 ± 0.92
same,promoter activity interaction Z-score,[4]; [14],0.84 ± 0.41
same,promoter activity interaction Z-score,[4]; [15],-0.708 ± 0.16
same,promoter activity interaction Z-score,[4]; [16],-0.0714 ± 0.84
same,promoter activity interaction Z-score,[4]; [17],-0.162 ± 0.23
same,promoter activity interaction Z-score,[4]; [18],0.234 ± 0.13
same,promoter activity interaction Z-score,[4]; [19],0.0368 ± 0.57
same,promoter activity interaction Z-score,[4]; [20],-0.0155 ± 0.33
same,promoter activity interaction Z-score,[4]; [21],0.391 ± 0.82
same,promoter activity interaction Z-score,[4]; [22],0.993 ± 0.59
same,promoter activity interaction Z-score,[5]; [7],0.0135 ± 0.086
same,promoter activity interaction Z-score,[5]; [8],0.215 ± 0.14
same,promoter activity interaction Z-score,[5]; [9],0.301 ± 0.047
same,promoter activity interaction Z-score,[5]; [10],0.31 ± 0.33
same,promoter activity interaction Z-score,[5]; [11],0.0512 ± 0.26
same,promoter activity interaction Z-score,[5]; [12],0.372 ± 0.21
same,promoter activity interaction Z-score,[5]; [13],0.172 ± 0.11
same,promoter activity interaction Z-score,[5]; [14],0.159 ± 0.19
same,promoter activity interaction Z-score,[5]; [15],0.00814 ± 0.044
same,promoter activity interaction Z-score,[5]; [16],0.223 ± 0.09
same,promoter activity interaction Z-score,[5]; [17],0.122 ± 0.097
same,promoter activity interaction Z-score,[5]; [18],0.33 ± 0.46
same,promoter activity interaction Z-score,[5]; [19],-0.104 ± 0.11
same,promoter activity interaction Z-score,[5]; [20],0.322 ± 0.006
same,promoter activity interaction Z-score,[5]; [21],0.0248 ± 0.034
same,promoter activity interaction Z-score,[5]; [22],0.334 ± 0.73
same,promoter activity interaction Z-score,[6]; [7],-0.319 ± 1.1
same,promoter activity interaction Z-score,[6]; [8],-0.0114 ± 0.66
same,promoter activity interaction Z-score,[6]; [9],-0.444 ± 0.1
same,promoter activity interaction Z-score,[6]; [10],-0.376 ± 0.46
same,promoter activity interaction Z-score,[6]; [11],-0.518 ± 0.94
same,promoter activity interaction Z-score,[6]; [12],-0.427 ± 0.69
same,promoter activity interaction Z-score,[6]; [13],0.207 ± 1
same,promoter activity interaction Z-score,[6]; [14],0.311 ± 0.35
same,promoter activity interaction Z-score,[6]; [15],-1.01 ± 0.066
same,promoter activity interaction Z-score,[6]; [16],0.539 ± 0.083
same,promoter activity interaction Z-score,[6]; [17],0.18 ± 0.021
same,promoter activity interaction Z-score,[6]; [18],0.0693 ± 0.34
same,promoter activity interaction Z-score,[6]; [19],0.0415 ± 0.077
same,promoter activity interaction Z-score,[6]; [20],0.218 ± 0.98
same,promoter activity interaction Z-score,[6]; [21],-0.252 ± 0.71
same,promoter activity interaction Z-score,[6]; [22],0.709 ± 0.36
